Assay results as given in PubChem BioAssay (Tox21).
Values joined by “and” are separate entries in the source; they are usually repeats but may differ in a detail not shown here. Equal entries are not always repeated. Records with an inconclusive call do not appear. The source holds several records for some structures; these can differ, active in one and inactive in another. Active and inactive are the calls of the source. Unless noted, calls come from the whole dose curve; as a rule, active = well fitted curve in the direction sought with a large enough effect in the repeat runs; inconclusive = weak or mixed curves; inactive = no such curve, though single readings can be large; an effect the other way counts as inactive or inconclusive.

Columns and labels:
[1] = qHTS assay to identify small molecule antagonists of the androgen receptor (AR) signaling pathway using the MDA cell line in the presence of 0.5 nM R1881 - cell viability counter screen (AID 1259242); note: nearly all actives have a fitted effect of over 45% in size
Outline: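 MDA-kb2 cells (human breast carcinoma, stably carrying MMTV-luciferase reporter) were exposed to compounds with 0.5 nM R1881 (final) for 16 hr at 37C, 0% CO2; viability then read as live-cell protease fluorescence (CellTiter-Fluor, 30 min) in the same wells.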

[2] = qHTS assay to identify small molecule HDAC inhibitors (AID 1259364); note: nearly all actives have a fitted effect of over 45% in size; note: potency is the fitted concentration of half-maximal effect
Outline: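 Wild-type HCT-116 cells were plated overnight, exposed to compounds for 2 h at 37 °C, then given HDAC-Glo class I/II luminogenic reagent for 30 min at room temperature before luminescence was read.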

[3] = qHTS assay to identify small molecule HDAC inhibitors - cell viability counter screen (AID 1259365); note: series mostly up to about 92 µM; nearly all actives have a fitted effect of over 50% in size
Outline: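 HCT-116 wild-type, overnight attachment; 2hr drug exposure, 37C; CellTiter-Glo luminescent ATP readout after 30min RT.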

[4] = qHTS assay to identify small molecule agonists of the sonic hedgehog signaling (Shh) pathway - cell viability counter screen (AID 1259366); note: nearly all actives have a fitted effect of over 50% in size; note: potency is the fitted concentration of half-maximal effect
Outline: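 Compounds in DMSO were pin-transferred onto 3T3 Gli1-Luc cells that had settled 4hr; plates then stood 24hr at 37C and 5% CO2. One hour before the end, CellTiter-Fluor was added and fluorescence recorded.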

[5] = qHTS assay to identify small molecule antagonists of the sonic hedgehog signaling (Shh) pathway - cell viability counter screen (AID 1259367); note: nearly all actives have a fitted effect of over 55% in size
Outline: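 After a 4 hr settling period, 3T3 Gli1-Luc cells were treated with DMSO-dissolved chemicals and conditioned medium, kept 24 hr at 37C in 5% CO2, and assayed for viability by CellTiter-Fluor fluorescence following 1 hr reagent incubation.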

[6] = qHTS assay to identify small molecule antagonists of the sonic hedgehog signaling (Shh) pathway (AID 1259369; calls by dose curve; note: nearly all actives have a fitted effect of over 45% in size; note: potency is the fitted concentration of half-maximal effect)
Outline: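 NIH/3T3-derived 3T3Gli1-Luc cells with stably integrated Gli1-Luc reporter were preincubated 4hr at 37 C, then given compounds in DMSO plus Shh conditioned medium and incubated 24hr. Firefly luciferase luminescence read after 30min reagent at room temperature.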

[7] = target: Estrogen receptor beta (Homo sapiens) (UniProt Q92731); assay: qHTS assay to identify small molecule agonists of the estrogen receptor beta (ER-beta) signaling pathway (AID 1259377; active = well fitted activation curve with a large enough effect in the signal ratio in the repeat runs, not every such curve was filed as active; the % refers to the signal ratio)
Chain of Estrogen receptor beta (Homo sapiens) (Q92731 whole entry, looked up): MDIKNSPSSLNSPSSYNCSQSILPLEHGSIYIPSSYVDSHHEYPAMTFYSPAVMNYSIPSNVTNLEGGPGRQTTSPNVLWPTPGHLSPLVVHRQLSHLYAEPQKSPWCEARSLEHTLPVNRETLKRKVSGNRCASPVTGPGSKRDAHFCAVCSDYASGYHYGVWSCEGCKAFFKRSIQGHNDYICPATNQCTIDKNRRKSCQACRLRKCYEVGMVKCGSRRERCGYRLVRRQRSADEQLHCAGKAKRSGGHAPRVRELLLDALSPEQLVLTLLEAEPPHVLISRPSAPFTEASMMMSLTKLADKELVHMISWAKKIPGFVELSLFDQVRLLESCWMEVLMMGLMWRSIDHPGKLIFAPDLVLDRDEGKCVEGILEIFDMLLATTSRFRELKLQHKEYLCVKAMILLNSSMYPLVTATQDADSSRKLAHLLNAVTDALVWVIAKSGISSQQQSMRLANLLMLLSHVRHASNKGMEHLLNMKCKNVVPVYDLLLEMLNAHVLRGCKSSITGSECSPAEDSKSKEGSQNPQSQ
Outline: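 qHTS in ER-beta-UAS-bla HEK293T cells: 6 hr settling, then 16 hr compound at 37C, then LiveBLAzer substrate 2 h at RT before fluorescence reading.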

[8] = qHTS assay to identify small molecule agonists of the sonic hedgehog signaling (Shh) pathway (AID 1259368; calls by dose curve; note: series mostly up to about 92 µM; nearly all actives have a fitted effect of over 15% in size)
Outline: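 NIH/3T3-derived 3T3Gli1-Luc cells carrying a stably integrated Gli1 response element–firefly luciferase reporter were plated, left 4 hr at 37 C, then given compounds in DMSO for 24 hr. Luminescence was read 30 min after adding luciferase reagent.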

Measured: Potency

CCCCCCCCCCC=CC1CC(=O)OC1=O (configuration not stated)
not listed: [7] | [8]
inactive: all other assays above

NS(=O)(=O)c1cc2c(cc1Cl)NC=NS2(=O)=O
not listed: [8]
inactive: all other assays above

Oc1ccc2ccccc2c1N=Nc1ccccc1
active: [2] 21.7 µM and 15.4 µM | [4] 34.3 µM
not listed: [1]
inactive: all other assays above

Oc1ccc2ccccc2c1
active: [6] 5.58 µM and 9.69 µM
not listed: [7] | [8]
inactive: all other assays above

NC(=O)NNc1ccccc1
inactive: all assays above

CC1COc2ccccc2N1C(=O)C(Cl)Cl (configuration not stated)
active: [6] 15.3 µM
not listed: [5]
inactive: all other assays above

C=C(C#N)C(=O)OCC
inactive and 15.4 µM (active): [6]
not listed: [7] | [8]
inactive: all other assays above
